# Tau fibril FP – inhibitors of human tau fibril formation | P10636 | K18 P301L tau heparin fibrillization, Alexa594 FP, 6 h | Potency, µM (titrated, usually from 57.7 µM), for the others: at the highest dose activity, negative = inhibition, most hits filed as inhibitors | actives 0.39% (n = 280,000) | AID 1468; further: nearly all actives have a fitted effect of over 55% in size
# Target sequence (P10636 561-689 P618L limits assumed): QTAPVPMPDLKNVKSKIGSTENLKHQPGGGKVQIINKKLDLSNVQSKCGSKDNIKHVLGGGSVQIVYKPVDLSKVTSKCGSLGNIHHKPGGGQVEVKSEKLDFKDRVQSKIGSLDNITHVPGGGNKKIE
#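 Compound effects on tau fibrillization are measured by Alexa 594 fluorescence polarization (ex 555, em 632 nm). K18 P301L tau is used at 15 uM with 0.24 uM labeled tracer, and 20 uM heparin induces aggregation over 6 hr at 37 C.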
# GoLoco inh red – RGS12 GoLoco-Gai1 interaction inhibition; P63096; Gai1:RGS12 GoLoco peptide FP, rhodamine, 10 min; Potency, µM (titrated, usually from 61.6 µM), for inactives: at the top dose activity, negative = inhibition, most hits filed as inhibitors; actives 0.44% (n = 230,000); AID 880; active means well fitted inhibition curve with a large enough effect, not every such curve was filed as active; inactive means no such curve, though single readings can be large or run the other way; further: nearly all actives have a fitted effect of over 30% in size
# Target sequence (P63096 whole entry, looked up): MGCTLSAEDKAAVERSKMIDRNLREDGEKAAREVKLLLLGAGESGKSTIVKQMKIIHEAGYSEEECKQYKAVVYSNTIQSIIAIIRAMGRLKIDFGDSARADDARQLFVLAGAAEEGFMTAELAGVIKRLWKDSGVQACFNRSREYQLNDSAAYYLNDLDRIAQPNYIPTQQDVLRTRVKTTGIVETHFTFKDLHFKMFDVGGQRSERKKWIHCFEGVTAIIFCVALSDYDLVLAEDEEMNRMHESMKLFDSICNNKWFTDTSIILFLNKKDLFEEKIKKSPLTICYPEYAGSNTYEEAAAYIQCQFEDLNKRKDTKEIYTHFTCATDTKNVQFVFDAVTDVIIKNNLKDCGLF
# Tau fluor counter – counter-screen for tau fibril formation inhibitors; tau K18 P301L Alexa594 fluorescence, heparin fibrillization; Potency, µM (titrated, usually from 57.7 µM), inactives show at the top dose activity change, negative = decrease; actives 0.93% (n = 280,000); AID 1463; further: nearly all actives have a fitted effect of over 55% in size
#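 Human tau K18 P301L (15 uM unlabeled, 0.24 uM Alexa 594-labeled) in 100 mM sodium acetate pH 7 with 20 uM heparin, 6 hr at 37 C. ThT 30 uM added, 1 hr ambient; Alexa 594 FP and total fluorescence read at 555/632 nm.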
# KDM4E inh – inhibitors of human JMJD2E histone demethylase; actives 1.6% (n = 230,000); AID 2147; JMJD2E catalytic domain, FDH-coupled NADH fluorescence (FDH is formaldehyde dehydrogenase); Potency, µM (titrated, usually from 57.1 µM), without a hit: at the highest dose activity change, negative = inhibition, actives largely listed as inhibitors; B2RXH2; active means well fitted inhibition curve with a large enough effect, not every such curve was filed as active; inconclusive means small, poorly fitted or top-dose-only effect, or another doubt; inactive means no such curve, though single readings can be large or run the other way;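 further: 0% = wells with enzyme and -100% = buffer wells without enzyme; nearly all actives have a fitted effect of over 50% in size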
# Tau fibril ThT – blocks human tau fibril formation measured by thioflavin T; Potency, µM (highest dose often 57.4 µM), inactives show at the highest dose activity, negative = inhibition, usual class: inhibitors; recombinant tau K18 P301L (four-repeat tau fragment), heparin-induced fibrillization, ThT fluorescence; actives 2.1% (n = 270,000); P10636; further: nearly all actives have a fitted effect of over 55% in size
#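 Recombinant human tau K18 fragment […] carrying P301L, 15 uM unlabeled plus 0.24 uM Alexa 594-labeled, was fibrillized with 20 uM heparin in 100 mM sodium acetate pH 7 for 6 hr at 37 C; 30 uM ThT fluorescence read after 1 hr.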
# * hit, by the source's call; ? = inconclusive; . = no result shown; [ ] = remark or other dose. Only some compounds are listed: those with a hit (about 3.4% of all), similar ones and a draw of the others. Unless noted, the call rests on the fitted dose curve; in most records, active means well fitted curve in the direction sought with a large enough effect; inconclusive means small, poorly fitted or top-dose-only effect, or another doubt; inactive means no such curve, though single readings can be large; an effect the other way counts as inactive or inconclusive. Unless noted, on the % scale 0 is the no-effect control and ±100 the full control effect; potency means the concentration at half of the fitted maximal effect.
SMILES,Tau fibril FP,GoLoco inh red,Tau fluor counter,KDM4E inh,Tau fibril ThT
C/C(=N\OCC(=O)N/N=C/c1ccccc1)c1cccs1,-5%,5%,-17%,1%,-15%
Oc1ccccc1-c1nc2cnccn2c1Nc1ccc(Cl)cc1,-1%,.,13µM*[quencher],.,-14%
CCOC(=O)c1sc2cc([N+](=O)[O-])cc(SCC(=O)OC)c2c1N,-9%,50%,?,-21%,7.1µM*
CN1CCN(c2ccc(NC(=O)c3sc4ccccc4c3Cl)cc2)CC1,4%,5%,?,?,5µM*
Cc1nc(N)sc1-c1csc(Nc2ccccn2)n1,?,16%,14µM*[quencher],?,13µM*
CC(=O)c1ccc(NC(=O)CSc2cn(CC(=O)N3CCCCCC3)c3ccccc23)cc1,4%,.,?,.,?
COc1cccc(Nc2nc(-c3cccc(N4C(=O)c5ccccc5C4=O)c3)cs2)c1,?,2%,7.9µM*[quencher],-1%,?
COc1ccc(CCNC(C)=O)cc1,0%,-1%,-2%,6%,-6%
O=C(CSc1nc(-c2ccc(F)cc2)[nH]c1-c1ccccc1)Nc1ccccc1,?,.,?,.,6%
Cc1cc(C)c2sc(C)[n+](CCCS(=O)(=O)[O-])c2c1,5%,122%,-3%,-6%,-1%
COc1ccc(OC)c(C=Nc2ccccc2-c2nc3ccccc3[nH]2)c1,11%,9%,?,?,?
Oc1c(Cl)ccc(Cl)c1Cl,.,-5%,.,.,.
O=C1C(=Cc2cccs2)C(=O)c2ccccc21,-2%,-2%,4%,2%,4%
Cc1ccc(C)n1-c1ccc(N2CCOCC2)nc1,-13%,-3%,-29%,?,13µM*
COc1ccc(CC(=O)N2CCN(C(=O)Cc3ccc(OC)cc3)CC2)cc1,-5%,5%,-2%,1%,-6%
CC1=C(C(=O)Nc2ccccc2)C(c2cccn2C)n2ncnc2N1 (centres undefined),-1%,.,-4%,.,-3%
O=C(N/N=C/c1ccc(OC(=O)c2ccccc2)c([N+](=O)[O-])c1)c1ccc(O)cc1,-12%,5%,?,-14%,8.9µM*
O=C(CSc1n[nH]c(-c2ccccc2Cl)n1)N1CCN(c2ccc(F)cc2)CC1,1%,.,-12%,.,-11%
CC1=CC(=C(C#N)c2nc3ccccc3s2)C=C(C)N1Cc1ccco1,?,3%,4µM*[quencher],-3%,-18%
Cc1ccccc1OCc1ccc(-c2nc(C#N)c(NCc3cccnc3)o2)o1,?,.,18µM*[quencher],.,?
Cc1ccc(-c2nnc(Nc3cccc(O)c3)c3ccccc23)cc1S(=O)(=O)N1CCCCC1,?,.,8.9µM*[quencher],.,-13%
Cc1ccc2[nH]c(-c3cccc(N)c3)cc2c1,?,1%,14µM*[quencher],?,10µM*
Cc1cc(C)n2[nH]c(=O)c(N=Nc3ccccc3)c2n1,4%,-14%,1%,?,?
Cc1ccc(NC(=S)NNC(=O)c2ccc(N3CCOCC3)c([N+](=O)[O-])c2)cc1Cl,?,4%,?,2%,11µM*
CC(=O)O[C@@H]1C(CO[Si](C)(C)C(C)(C)C)=C(Br)C(=O)[C@@H]2O[C@]12C,?,0%,-26%,-17%,28µM*
SMILES,Tau fibril FP,GoLoco inh red,Tau fluor counter,KDM4E inh,Tau fibril ThT
CCN(CC)c1ccc(/C=N/Nc2nc3ccccc3[nH]2)c(O)c1,2%,60%,18µM*[quencher],16µM*,14µM*
Cc1cccc(NC(=O)c2c(NC(=O)C(F)(F)F)sc3c2CCCCC3)c1,11%,.,?,.,16µM*
Oc1[nH]c(=S)sc1C=C1N=c2ccccc2=N1,-1%,9%,-29%,-2%,14µM*
CN(C)c1ccc(/C=N/n2ncc3ccccc32)cc1,14%,-2%,?,?,4µM*
Cc1cccc(C(=O)Nc2ccc3nc(SCC(=O)N4CCCC4)sc3c2)c1,-9%,.,?,.,-14%
Cc1cccc(C)c1NC(=O)Cn1c(=O)n(Cc2ccc3c(c2)OCO3)c(=O)c2oc3ccccc3c21,-12%,.,4%,.,5%
COc1cccc(C(=O)c2cn(CC(=O)Nc3cccc(C)c3C)c3nc(C)ccc3c2=O)c1,-10%,.,-9%,.,?
CN1CCc2c(sc3c2C(=O)NC(c2ccc(-c4cccc(Cl)c4)o2)N3)C1 (centres undefined),?,139%,-14%,?,2.2µM*
CCN(CC)S(=O)(=O)c1ccc(N2CCOCC2)c(NC(=O)c2cccc3ccccc23)c1,-1%,4%,-24%,?,-8%
Cc1cccc(OCC(=O)NNc2c3ccccc3nc3ccccc23)c1,8%,2%,14µM*[quencher],3%,?
O=C(NCCNC(=O)c1cc(OCC(F)(F)F)ccc1OCC(F)(F)F)Nc1ccc(OC(F)(F)F)cc1,3.5µM*,8%,-26%,-1%,10%
COC(=O)c1ccc(C=O)cc1,.,-3%,.,.,.
O=C(Nc1ccc(Cl)cc1)Nc1nc(-c2ccccc2O)cs1,?,-4%,3.5µM*[quencher],9%,4%
COc1ccc(NC(=O)c2ccccc2-c2ccc(C(F)(F)F)cc2)cc1S(=O)(=O)N1CCOCC1,0%,2%,-11%,10%,-5%
COCCn1c(=O)c(-c2cccs2)nc2cnc(N3CCNCC3)nc21,.,10%,.,.,.
COc1ccc(NC(=O)Cn2c(=O)n(Cc3nc(-c4ccccc4)no3)c(=O)c3ccccc32)cc1Cl,?,.,-6%,.,?
O=C1/C(=C/c2ccc(O)c(O)c2)Oc2cc(O)ccc21,4%,43%,?,16µM*,14µM*
CCOc1ccc(-n2c(-c3ccccc3)c(C)n3c4c(=O)n(C)c(=O)n(C)c4nc23)cc1,-5%,.,-6%,.,-2%
Cc1cccc(NC(=O)Cn2c(=O)n(CCCCCC(=O)NCc3ccc4c(c3)OCO4)c(=O)c3sccc32)c1,-19%,.,?,.,6%
O=C(CC1N=C2c3ccccc3N=C(SCc3cccc(Cl)c3)N2C1=O)NCCc1ccccc1 (centres undefined),13%,.,-6%,.,-12%
O=C(Nc1ccc(Cl)cc1Cl)NC1CCN(S(=O)(=O)c2ccc(F)cc2)CC1,25µM*,11%,?,-6%,.
Cc1cc(C)c(NC(=O)Cn2c(=O)nc(-c3ccccc3)c3cc(Cl)ccc32)c(C)c1,1%,.,-4%,.,?
O=C(Nc1cccc(Cl)c1Cl)c1cc(S(=O)(=O)N2CCCCC2)ccc1F,-8%,.,-8%,.,3%
COc1ccc(N2C(=O)CC(Sc3ncn[nH]3)C2=O)c(OC)c1 (centres undefined),3%,.,5%,2.8µM*,?

# Screening results as filed in PubChem BioAssay.
